PubChem BioAssay AID651739 (Broad Institute, 2012)
In all, about 5,600 compounds went through this assay and about 4,100 (73%) were called active. Inconclusive results (about 4%) are left out. So high a share suggests a set chosen from earlier hits. Not all results are given here. A number with no mark means an inactive call.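 Rule for the calls: active = mean replicate inhibition above about 95% and at least 55% of replicates individually reaching it (limit read from the data); inconclusive = only one of the two criteria is met; inactive = neither criterion is met.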

Experiment: T. cruzi intracellular proliferation inhibitors, confirmation, cell-based, NIH3T3 host, beta-gal parasite, luminescence, cherry-pick (AID 651739)
Details: T. cruzi beta-gal in NIH3T3, GalScreen luminescence, 90 h; at 8.35 µM; active compounds read high

Compound | inhibition
C[C@@H]1CCCCO[C@H](CN(C)Cc2ccc(C(F)(F)F)cc2)[C@H](C)CN([C@H](C)CO)C(=O)c2cc(NC(=O)Nc3ccc(F)cc3)ccc2O1 | 96.3% (active)
COc1ccc(S(=O)(=O)Nc2ccc3c(c2)C(=O)N([C@H](C)CO)C[C@@H](C)[C@@H](CN(C)CC2CCCCC2)OCCCC[C@@H](C)O3)cc1 | 91.5%
O=C(C1CC1)N1CCCCN2[C@H](CO)[C@H](c3ccc(-c4cccc(F)c4)cc3)[C@H]2C1 | 99.1% (active)
O=C(C[C@@H]1C[C@@H]2c3cc(NC(=O)c4ccc5c(c4)OCO5)ccc3O[C@@H]2[C@@H](CO)O1)NCc1ccc(Cl)cc1 | 106% (active)
CC(=O)N(C)C[C@H]1Oc2cc(C#CCN(C)C)ccc2S(=O)(=O)N([C@@H](C)CO)C[C@@H]1C | 95.7% (active)
N#C[C@@H]1[C@H](c2ccc(C#Cc3cccc(F)c3)cc2)[C@@H](CO)N1C(=O)C1CCCC1 | 103% (active)
C[C@@H]1CN([C@H](C)CO)C(=O)Cc2cc(NC(=O)c3ccncc3)ccc2O[C@H]1CN(C)Cc1ccc(-c2ccccc2)cc1 | 109% (active)
C[C@@H]1CN([C@H](C)CO)C(=O)c2cc(NC(=O)Nc3ccc(F)cc3)ccc2O[C@@H](C)CCCCO[C@@H]1CN(C)CC1CCCCC1 | 90.7%
O=C(C[C@H]1CC[C@@H]2[C@H](COC[C@H](O)CN2Cc2ccc(Oc3ccccc3)cc2)O1)N1CCN(c2ccccc2)CC1 | 101% (active)
C[C@@H]1CN([C@H](C)CO)C(=O)c2cc(C#Cc3ccccn3)cnc2O[C@H]1CN(C)Cc1ccccc1 | 102% (active)
C[C@@H]1CN([C@H](C)CO)C(=O)c2cc(NS(=O)(=O)c3cccs3)ccc2O[C@@H](C)CCCCO[C@H]1CN(C)Cc1ccc(C(F)(F)F)cc1 | 101% (active)
Cc1ccc(S(=O)(=O)Nc2ccc3c(c2)C(=O)N([C@H](C)CO)C[C@H](C)[C@H](CN(C)C(=O)Nc2ccc(F)cc2)OCCCC[C@H](C)O3)cc1 | 108% (active)
COc1ccc(S(=O)(=O)N(C)C[C@H]2Oc3c(NC(=O)Nc4cccc5ccccc45)cccc3C(=O)N([C@@H](C)CO)C[C@H]2C)cc1 | 98.8% (active)
C[C@@H]1CN([C@@H](C)CO)S(=O)(=O)c2ccc(/C=C/c3ccccc3)cc2O[C@H]1CN(C)Cc1ccccc1 | 98.5% (active)
C[C@@H]1CN([C@H](C)CO)C(=O)c2cccc(NC(=O)NC3CCCCC3)c2O[C@H]1CN(C)Cc1ccc(C(F)(F)F)cc1 | 89.1%
